Reference: PubChem BioAssay (Tox21)
Records with an inconclusive call do not appear. The source made the active and inactive calls. Unless noted, calls follow the shape of the dose curve; as a rule, active = well fitted curve in the direction sought with a large enough effect in the repeat runs; inconclusive = weak or mixed curves; inactive = no such curve, though single readings can be large; an effect the other way counts as inactive or inconclusive.

Columns and labels:
[1] = qHTS assay to identify small molecule agonists of the peroxisome proliferator-activated receptor delta (PPARd) signaling pathway - cell viability counter screen (AID 743211); also: nearly all actives have a fitted effect of over 55% in size
Summary of the method: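 PPARd-bla HEK293H cells (UAS-beta-lactamase reporter) were treated with compounds for 17 h at 37 C. Viability was then read in the same wells by CellTiter-Glo luminescence after 30 min at room temperature.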

[2] = biological target: Peroxisome proliferator-activated receptor delta (Homo sapiens) (UniProt Q03181); assay: qHTS assay to identify small molecule agonists of the peroxisome proliferator-activated receptor delta (PPARd) signaling pathway (AID 743212; calls by dose curve)
Summary of the method: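 Quantitative high-throughput agonist screen in a HEK293H beta-lactamase reporter line under UAS control. Compounds in DMSO, at 37 C. Fluorescence read after 2 h with FRET substrate at room temperature.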

[3] = qHTS assay to identify small molecule antagonists of the peroxisome proliferator-activated receptor delta (PPARd) signaling pathway - cell viability counter screen (AID 743213); also: nearly all actives have a fitted effect of over 50% in size
Summary of the method: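 PPARd-bla HEK293H cells were treated with compounds plus agonist L165041 (300 nM final) for 17 h at 37 C. Viability was then read in the same wells by CellTiter-Glo luminescence after 30 min at room temperature.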

[4] = qHTS assay to identify small molecule agonists of the farnesoid-X-receptor (FXR) signaling pathway - cell viability counter screen (AID 743218); also: nearly all actives have a fitted effect of over 45% in size
Summary of the method: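 Cytotoxicity counter-screen run in parallel, same wells: FXR-UAS-bla HEK 293T cells dosed 16 h at 37 C, viability read by CellTiter-Glo luminescence after 30 min at room temperature.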

[5] = biological target: Bile acid receptor (Homo sapiens) (UniProt Q96RI1); assay: qHTS assay to identify small molecule agonists of the farnesoid-X-receptor (FXR) signaling pathway (AID 743220; active = well fitted activation curve with a large enough effect in the signal ratio in the repeat runs, not every such curve was filed as active; the % refers to the signal ratio)
Summary of the method: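 Beta-lactamase reporter under UAS control in GeneBLAzer FXR HEK 293T cells (5000/well) measured with LiveBLAzer FRET substrate after 2 h at room temperature. Compound exposure lasted 16 h at 37C.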

[6] = qHTS assay to identify small molecule antagonists of the farnesoid-X-receptor (FXR) signaling pathway - cell viability counter screen (AID 743221; active = well fitted cell-killing curve with a large enough effect in the repeat runs, not every such curve was filed as active; also: nearly all actives have a fitted effect of over 50% in size)
Summary of the method: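 FXR-UAS-bla HEK 293T cells were treated with test compounds plus chenodeoxycholic acid (50 uM final) for 16 h at 37 C. Cell viability in the same wells was then read as CellTiter-Glo luminescence after 30 min at room temperature.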

[7] = qHTS assay to identify small molecule agonists of the vitamin D receptor (VDR) signaling pathway - cell viability counter screen (AID 743224); also: series mostly up to about 63 µM; nearly all actives have a fitted effect of over 50% in size
Summary of the method: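 Viability is measured in the same wells as the VDR-bla reporter assay: after 16 h compound treatment and 2 h substrate loading, CellTiter-Glo is added and luminescence read 30 min later.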

[8] = qHTS assay to identify small molecule antagonists of the vitamin D receptor (VDR) signaling pathway - cell viability counter screen (AID 743225); also: nearly all actives have a fitted effect of over 50% in size
Summary of the method: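 VDR-bla HEK 293T cells, 4 h pre-incubation at 37C, then compound plus 1-alpha,25-dihydroxyvitamin D3 (3 nM final) for 16 h. After the beta-lactamase FRET read, CellTiter-Glo was added to the same wells; luminescence after 30 min at room temperature.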

[9] = qHTS assay to identify small molecule agonists of the NFkB signaling pathway (AID 1159509; active = well fitted curve in the direction sought with a large enough effect in the signal ratio in the repeat runs, not every such curve was filed as active; the % refers to the signal ratio; also: series mostly up to about 61 µM)
Summary of the method: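 After overnight attachment, reporter cells received test compounds, DMSO or positive controls and were incubated 5 hr at 37 C. FRET substrate was then added for 1.5 hr at room temperature before dual-emission fluorescence reading.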

[10] = qHTS assay to identify small molecule agonists of the NFkB signaling pathway - cell viability counter screen (AID 1159515; calls by dose curve; also: series mostly up to about 61 µM; nearly all actives have a fitted effect of over 55% in size)
Summary of the method: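 Multiplexed viability readout: after the 5 hr compound exposure and 1.5 hr FRET substrate step, CellTiter-Glo reagent went into the same NFkB-bla ME-180 wells; ATP luminescence was measured after 30 min at room temperature.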

[11] = qHTS assay to identify small molecule agonists of the endoplasmic reticulum stress response signaling pathway (AID 1159516; active = well fitted activation curve with a large enough effect in the signal ratio in the repeat runs, not every such curve was filed as active; the % refers to the signal ratio)
Summary of the method: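 Tox21 10K library screened in quantitative HTS format on ESRE-bla HeLa cells, a beta-lactamase reporter under ER stress response element control; 5 hr treatment, FRET read.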

[12] = qHTS assay to identify small molecule agonists of the endoplasmic reticulum stress response signaling pathway - cell viability counter screen (AID 1159517; calls by dose curve)
Summary of the method: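 Counter-screen wells were identical to the reporter wells. Cells were plated at 1,500 per well and dosed for 5 hr, then read for luminescence 30 min after CellTiter-Glo addition.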

[13] = qHTS assay to identify small molecule antagonists of the retinoid-related orphan receptor gamma (ROR-gamma) signaling pathway - cell viability counter screen (AID 1159520); also: nearly all actives have a fitted effect of over 50% in size
Summary of the method: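 Tet-on ROR gamma CHO cells were given compounds for 2 hr, then doxycycline hyclate at 1 uM final, and incubated 16 hr at 37 C. Viability was measured as ATP content by CellTiter-Glo luminescence.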

[14] = qHTS assay to identify small molecule agonists of the AP-1 signaling pathway - cell viability counter screen (AID 1159525; calls by dose curve; also: nearly all actives have a fitted effect of over 55% in size)
Summary of the method: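 AP-1-bla ME-180 cells in Opti-MEM with 0.5% dialyzed FBS, compound exposure 5 h at 37 C in 15-point titration. Viability read in the same wells as ATP content by CellTiter-Glo luminescence, normalised to tetra-n-octylammonium bromide and DMSO controls.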

[15] = qHTS assay to identify small molecule agonists of the AP-1 signaling pathway (AID 1159526; calls by dose curve)
[16] = biological target: Vitamin D3 receptor (Homo sapiens) (UniProt P11473); assay: qHTS assay to identify small molecule agonists of the vitamin D receptor (VDR) signaling pathway (AID 743222; calls by dose curve)
Summary of the method: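 Quantitative HTS agonist-mode screen: compounds in DMSO were pin-transferred onto VDR-bla cells and incubated 16 h at 37C, 5% CO2. Reporter activity was detected with LiveBLAzer B/G FRET substrate after 2 h at room temperature.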

[17] = biological target: Bile acid receptor (Homo sapiens) (UniProt Q96RI1); assay: qHTS assay to identify small molecule antagonists of the farnesoid-X-receptor (FXR) signaling pathway (AID 743217; active = well fitted inhibition curve with a large enough effect in the signal ratio in the repeat runs, not every such curve was filed as active; the % refers to the signal ratio)
Summary of the method: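 Antagonist mode against 50 uM (final) chenodeoxycholic acid stimulation in FXR-bla HEK 293T cells, 16 h at 37 °C. Inhibition detected as reduced beta-lactamase activity via LiveBLAzer B/G FRET fluorescence after 2 h at room temperature.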

[18] = biological target: Vitamin D3 receptor (Homo sapiens) (UniProt P11473); assay: qHTS assay to identify small molecule antagonists of the vitamin D receptor (VDR) signaling pathway (AID 743223; active = well fitted inhibition curve with a large enough effect in the signal ratio in the repeat runs, not every such curve was filed as active; the % refers to the signal ratio)
Summary of the method: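 VDR-bla cells were plated, incubated 4 h at 37C, then given compound and 1alpha,25-dihydroxyvitamin D3 (3 nM final). After 16 h at 37C, LiveBLAzer B/G FRET substrate was added for 2 h at room temperature and fluorescence read.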

[19] = biological target: Peroxisome proliferator-activated receptor delta (Homo sapiens) (UniProt Q03181); assay: qHTS assay to identify small molecule antagonists of the peroxisome proliferator-activated receptor delta (PPARd) signaling pathway (AID 743215; active = well fitted inhibition curve with a large enough effect in the signal ratio in the repeat runs, not every such curve was filed as active; the % refers to the signal ratio;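 also: cells stimulated with agonist L165041 at 300 nM final during compound exposure; series mostly up to about 62 µM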)
Summary of the method: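 Inhibition of L165041-driven (300 nM final) PPARd signaling is scored in HEK293H UAS-bla cells. Exposure lasts 17 h at 37 C; beta-lactamase activity is then read by FRET substrate fluorescence after 2 h at room temperature.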

Measured: Potency

Sequence of Vitamin D3 receptor (Homo sapiens) (P11473 whole entry, looked up): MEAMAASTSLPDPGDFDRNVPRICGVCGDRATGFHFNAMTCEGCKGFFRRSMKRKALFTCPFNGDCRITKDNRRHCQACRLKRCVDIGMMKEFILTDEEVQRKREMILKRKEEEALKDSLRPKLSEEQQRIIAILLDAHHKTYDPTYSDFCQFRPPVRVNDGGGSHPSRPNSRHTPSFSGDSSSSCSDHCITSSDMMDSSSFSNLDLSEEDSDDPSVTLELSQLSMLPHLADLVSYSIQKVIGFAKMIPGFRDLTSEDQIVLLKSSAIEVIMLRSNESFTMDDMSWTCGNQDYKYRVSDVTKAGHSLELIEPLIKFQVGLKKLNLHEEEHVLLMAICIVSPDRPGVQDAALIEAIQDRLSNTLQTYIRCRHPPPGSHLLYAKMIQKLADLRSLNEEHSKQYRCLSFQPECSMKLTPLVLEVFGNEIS
Sequence of Peroxisome proliferator-activated receptor delta (Homo sapiens) (Q03181 whole entry, looked up): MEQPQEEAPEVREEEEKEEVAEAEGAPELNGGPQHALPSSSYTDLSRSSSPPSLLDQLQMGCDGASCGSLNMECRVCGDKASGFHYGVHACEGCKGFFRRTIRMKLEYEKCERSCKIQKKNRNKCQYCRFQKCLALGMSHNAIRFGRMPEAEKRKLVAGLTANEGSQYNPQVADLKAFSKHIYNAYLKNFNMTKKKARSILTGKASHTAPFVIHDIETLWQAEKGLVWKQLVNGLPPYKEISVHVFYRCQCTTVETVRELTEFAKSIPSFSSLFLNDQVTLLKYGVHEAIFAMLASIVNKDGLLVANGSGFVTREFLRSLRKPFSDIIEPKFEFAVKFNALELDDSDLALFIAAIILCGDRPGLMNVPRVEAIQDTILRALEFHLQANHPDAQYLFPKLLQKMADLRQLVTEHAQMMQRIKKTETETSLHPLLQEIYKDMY
Sequence of Bile acid receptor (Homo sapiens) (Q96RI1 whole entry, looked up): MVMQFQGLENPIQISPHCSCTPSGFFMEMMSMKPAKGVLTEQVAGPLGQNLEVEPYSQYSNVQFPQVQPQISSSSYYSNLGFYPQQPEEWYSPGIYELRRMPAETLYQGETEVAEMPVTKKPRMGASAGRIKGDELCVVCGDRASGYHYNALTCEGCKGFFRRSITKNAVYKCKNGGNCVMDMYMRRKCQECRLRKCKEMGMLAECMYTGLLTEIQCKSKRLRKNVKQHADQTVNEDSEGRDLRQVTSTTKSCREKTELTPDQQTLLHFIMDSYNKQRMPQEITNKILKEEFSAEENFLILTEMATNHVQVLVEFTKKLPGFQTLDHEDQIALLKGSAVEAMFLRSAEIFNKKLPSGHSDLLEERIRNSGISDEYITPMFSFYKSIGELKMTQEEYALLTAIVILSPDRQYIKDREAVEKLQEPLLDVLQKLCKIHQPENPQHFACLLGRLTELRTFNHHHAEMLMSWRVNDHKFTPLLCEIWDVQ

CC(C)(C)C(=O)C(Oc1ccc(Cl)cc1)n1ccnc1 (stereo not drawn)
not listed: [16] | [17] | [18] | [19]
inactive: all other assays above

CCCCOC(=O)CCS
not listed: [17] | [18] | [19]
inactive: all other assays above

C=CC(=O)NCOCC(C)C
not listed: [2] | [6] | [16] | [18] | [19]
inactive: all other assays above

CC(C)C(=O)O
not listed: [3] | [5] | [17] | [19]
inactive: all other assays above

Cc1oc(C)c(C(=O)Nc2ccccc2)c1C
not listed: [3] | [5] | [6] | [7] | [8] | [17] | [19]
inactive: all other assays above

CCC(C)=O
not listed: [5] | [19]
inactive: all other assays above

O=C(CCCCCCCCC#CI)Oc1ccccc1
not listed: [2]
inactive: all other assays above

OC(CCCN1CCCCC1)(c1ccccc1)c1ccccc1
not listed: [4] | [5] | [16] | [17]
inactive: all other assays above

CCOCCn1c(C2CCN(CCc3ccc(C(C)(C)C(=O)O)cc3)CC2)nc2ccccc21
not listed: [3] | [16] | [19]
inactive: all other assays above

Nc1nccs1
not listed: [5] | [16] | [17] | [19]
inactive: all other assays above

CNC(=O)N(c1ccccc1)c1ccccc1
not listed: [2] | [5] | [16] | [17] | [18] | [19]
inactive: all other assays above

CCCOc1ccc(S(=O)(=O)N2CCN(CC)CC2)cc1-c1nc2c(CC)n(Cc3ccccn3)nc2c(=O)[nH]1
not listed: [2] | [18] | [19]
inactive: all other assays above

COc1ccc(C(=O)c2cccc(O)c2)c(OC)c1
not listed: [2] | [5] | [17] | [19]
inactive: all other assays above

CC(=O)Oc1ccc(C(=C2CCCCC2)c2ccc(OC(C)=O)cc2)cc1
not listed: [1] | [7] | [16] | [18] | [19]
inactive: all other assays above

CSc1ccc(Oc2ccc(S(N)(=O)=O)cc2CN(C)C)cc1C
inactive: [3] | [5] | [9] | [10] | [11] | [12] | [13] | [14] | [15]

N#C[C@@H]1C[C@@H]2C[C@@H]2N1C(=O)[C@@H](N)C12CC3CC(CC(O)(C3)C1)C2
not listed: [2] | [3] | [17] | [18] | [19]
inactive: all other assays above

CCOC(=O)CC(=O)C(=O)OCC
not listed: [1] | [8] | [16] | [18] | [19]
inactive: all other assays above
